Source: PubChem
Lassa entry inh – Lassa virus entry inhibition; Lassa virus pseudotype entry inhibition, cell reporter; 1.2% of 300,000 active; Potency, µM (doses to about 37.9 µM), inactives show top-dose activity change, negative = inhibition, actives largely listed as inhibitors; calls by dose curve; tested in HEK293 cells; further: potency means the concentration at half of the fitted maximal effect; on the % scale 0 is the no-effect control and ±100 the full control effect; nearly all actives have a fitted effect of over 50% in size
MARV entry inh – inhibitors of Marburg virus binding or cell entry | Marburg virus pseudotyped entry inhibition, cell reporter | AID 540276 | 1.8% of 300,000 active | Potency, µM (titrated, usually from 37.8 µM), inactives show at the top dose activity change, negative = inhibition, most hits filed as inhibitors; calls by dose curve; tested in HEK293 cells; further: potency means the concentration at half of the fitted maximal effect; on the % scale 0 is the no-effect control and ±100 the full control effect
Shiga toxin inh – blocks Shiga toxin action in Vero cells; inhibition, % at 38.7 µM; Vero cells, Shiga toxin protein synthesis inhibition reporter; 9.2% of 290,000 active; in the data active means inhibition mostly above about 28%, no sharp cut-off; inactive means mostly below about 43%; further: 0% is about no effect
CHX counter – counter-screen hit for Shiga toxin inhibitors, cycloheximide. 12% of 300,000 active. max response, %. cell reporter, cycloheximide protein synthesis inhibition counterscreen; in the data active means max response mostly above about 13%, no sharp cut-off; inactive means mostly below about 14%; further: read at 38.3 µM for the half of the compounds with a filed dose; 0% is about no effect
An asterisk follows results filed as active; ? = inconclusive; . = not tested or not shown; [ ] = dose if it differs, or a comment. Shown are actives, neighbours in structure and some others; about 12% of the full set was active somewhere.

SMILES	Lassa entry inh	MARV entry inh	Shiga toxin inh	CHX counter
O=C1CC(SCc2nc3ccccc3[nH]2)C(=O)N1c1ccc(F)cc1 (centres undefined)	15%	12%	18	5
O=C(Nc1ccc(-c2cn3c(n2)SCC3)cc1)c1ccco1	?	?	65*	40*
CCN(CC)C(=O)c1ccc(COc2ccc(Cl)c(C)c2)o1	?	?	.	30*
O=C(Nc1ccc(Br)cc1)c1cccc(S(=O)(=O)Nc2cnc3ccccc3c2)c1	?	2.8µM*	-13	-2
O=C(NCCc1nccs1)C1CCC(=O)N(CCc2ccc(Cl)cc2)C1 (centres undefined)	-12%	9%	-33	-1
Cc1ccc(-n2ncc3c(SCC(N)=O)ncnc32)cc1C	-4%	-3%	52*	48*
Cc1ccc(NC(=O)Cn2ccc([N+](=O)[O-])n2)cc1C	-13%	-13%[46.1 µM]	-2	1
O=C(NN=C1c2ccccc2-c2ccccc21)c1ccccn1	-15%[14.3 µM]	15%	61	1
COc1ccc2c(c1O)C(=O)c1ccccc1C2=O	.	.	1	5
CCOC(=O)c1[nH]c2ccc(OCC)cc2c1NC(=O)CN1CCC2(CC1)OCCO2	?	-15%	13	9
CNC(=S)N1N=C2c3ccccc3CCC2C1c1ccccc1Cl (centres undefined)	?	9%[14.2 µM]	0	6
CC(C)Nc1ncnc2c1cnn2-c1ccccc1	.	.	24*	23*
Clc1cccc(N2CCN(c3c4c(nc5nncn35)CCC4)CC2)c1	9%[46.1 µM]	?	.	.
CCOc1ccccc1NC(=O)Cn1cnc2c1c(=O)n(C)c(=O)n2C	-18%[46.1 µM]	.	.	.
O=C(CSc1nnc(Cc2ccccc2)o1)Nc1ccc2c(c1)OCO2	0%	17%	28	38*
O=C(CCc1ccccc1)NNC(=O)c1ccccc1C(=O)O	4.6µM*	-2%	21	-1
CCCCOc1nc2ccccc2nc1[C@H](C#N)C(=O)NC1CCCCC1	.	16%	.	.
Cc1cc(C)nc(N/N=C/c2ccccc2OCc2cccc(Br)c2)n1	?	?	17	14*
COCCn1c(C)cc(C(=O)COC(=O)c2[nH]c(C)c(C(C)=O)c2C)c1C	-11%	-26%	.	.
Cc1ccc(NC(=O)c2cc(-c3ccc4c(c3)OCO4)on2)cc1	?	1%	23	8
Cc1ccc(S(=O)(=O)Nc2nc3ccc(N)cc3s2)cc1	-10%[46.1 µM]	-5%[46.1 µM]	-3	-6
Cc1c(NS(=O)(=O)c2ccccc2)cc(C(C)C)c(O)c1S(=O)(=O)c1ccc(Cl)cc1	-19%[46.1 µM]	11µM*	.	.
Cc1cccc(NC(=O)c2cn(-c3ccccc3)nc2-c2ccccc2)c1	-2%	?	27	13*
CSc1ccccc1OCc1cc(C(=O)N2CCC(Oc3cccnc3)CC2)no1	.	.	95*	42*
CC(C)CCN(C(=O)C1=COCCO1)c1c(N)n(Cc2ccccc2)c(=O)[nH]c1=O	-6%	?	.	.
SMILES	Lassa entry inh	MARV entry inh	Shiga toxin inh	CHX counter
CCOc1ccccc1N1Cc2cc(C)c(C)cc2C1	.	.	22	12
O=C(c1ccccc1)N1CCN(Cc2ccccc2)CC1	-25%	-3%	-2	-3
CCC1(c2ccc(O)cc2)NC(=O)NC1=O (centres undefined)	.	.	-11	-7
CC[N+](CC)(CC)CCCCOc1ccc2c(c1)C(=O)c1cc(OCCCC[N+](CC)(CC)CC)ccc1-2	.	.	22	0
COc1ccc(C2(CNC(=O)c3ccc(OCC(C)C)cc3)CCOCC2)cc1	?	-15%	-30	-2
O=C1NC(Cc2c[nH]c3ccccc23)C(=O)N1Cc1ccccc1 (centres undefined)	.	.	-6	-1
CC(C)(C)CN1CCNC(=O)C1CC(=O)NCCc1ccccc1F (centres undefined)	0%[46.1 µM]	-2%[46.1 µM]	26	3
COc1ccc(Cl)cc1Nc1nc(-c2cccnc2)cs1	1%[46.1 µM]	?	-1	11
COc1ccc(C)cc1NC(=O)CCc1c(C)nn(-c2ccc(N3CCCCC3)nn2)c1C	-28%[46.1 µM]	.	45	18*
COc1ccc(NC(=S)Nc2cc(-c3ccccc3)[nH]n2)cc1Cl	?	16%	8	20*
O=c1cc(CO)occ1OCc1ccccc1	?	-4%	11	9
COc1ccc(-c2noc(N3CCC(C(=O)NCc4ccc(Cl)cc4)CC3)n2)cc1	.	.	1	0
CCc1ccccc1NC(=O)N1CCc2ccccc21	.	.	53*	16*
Cc1ccc(NCc2ccncc2)c(Br)c1	?	-1%	33*	12
CCCSc1nsc(SCCC)c1C#N	19%	?	46*	22*
O=C(N/N=C/c1ccccc1OC(=O)c1ccc2c(c1)OCO2)c1cccc(F)c1	-13%	?	64*	16
COc1ccccc1N1CCN(Cc2ccc(O)c3ncccc23)CC1	10µM*	?	20	21*
CNC(=O)c1ccc(-c2nc(-c3ccccc3)cs2)cc1	?	?	43*	32*
CCOC(=O)c1ccc(NC(=O)c2cc3cc(C)ccc3n2C)cc1	0%[46.1 µM]	-5%[46.1 µM]	.	.
CCCCCCCCCCCCCC(=O)O[C@@H]1[C@@H](C)[C@@]2(O)[C@@H](C=C(CO)C[C@@]3(O)C(=O)C(C)=C[C@@H]23)C2C(C)(C)[C@@]21OC(C)=O (some centres undefined)	6.5µM*	22µM*	.	.
C=CCc1ccccc1OCCSc1nc(-c2cccs2)nc2cc(=O)[nH]n12	10%[46.1 µM]	.	.	.
COC(=O)c1ccc(NC(=O)CSc2nc3ncccc3[nH]2)cc1	5%	?	22	12*
N/C(=N\OC(=O)c1ccc2ccccc2c1)c1ccccc1Cl	.	.	176*	51*
O=C(CSc1nc(O)cc(=O)n1-c1ccccc1)c1ccc(Br)cc1	1%[46.1 µM]	0%[46.1 µM]	55	24*
O=C(NCc1ccco1)C(c1ccccc1)N(CC1CCCO1)C(=O)Cn1nnc2ccccc21 (centres undefined)	15%	24%	-23	-1
SMILES	Lassa entry inh	MARV entry inh	Shiga toxin inh	CHX counter
COC(=O)c1c(C(=O)OC)n(CCCN)c2ccc(C)cc12	?	8.2µM*	-14	-3
Cn1c(C(=O)NCC2CCCO2)cc2oc3ccccc3c21 (centres undefined)	?	?	103*	35*
CCCn1c(SC(C)C(=O)N2CCOCC2)nc2ccc(Br)cc2c1=O (centres undefined)	5%	-9%	.	.
CC(C)=CC(=O)Nc1ccc(OCc2ccccc2)cc1	?	-1%[46.1 µM]	126*	53*
COC(=O)[C@](NC(=O)c1ccccc1)(Nc1nc(C)cs1)C(F)(F)F	.	4%	.	.
CSc1ncc(C(=O)Nc2ccc(Cl)cc2)c(C)n1	4%[46.1 µM]	4%[46.1 µM]	39*	14
O=C(c1cc2c(s1)CCCC2)N1CCN(c2ccccc2)CC1	12%[46.1 µM]	-5%[46.1 µM]	151*	24*
O=C(c1cc(COc2ccc3c(c2)CCCC3)on1)N1CCCC1	.	.	51*	47*
OCC1(Cc2ccc(F)cc2)CCCN(Cc2ccc(F)cc2Cl)C1 (centres undefined)	?	?	-4	-3
Cc1ccnc(NC(=O)CCC2COc3ccccc3O2)c1 (centres undefined)	-1%	15%	17	13*
Cc1cc(C)c(S(=O)(=O)Nc2cc(Cl)c3oc4c(c3c2)C(=O)CCC4)cc1C	13%[46.1 µM]	10%[46.1 µM]	.	.
Cc1ccc(-n2ncc3c(=O)n(CC(N)=O)cnc32)cc1C	.	.	17	7
CC(C)(C)C(=O)COC(=O)c1ccc(N)c([N+](=O)[O-])c1	11%[46.1 µM]	-21%[46.1 µM]	83*	43*
O=S(=O)(c1ccc2c(c1)OCCO2)N1CCN(S(=O)(=O)c2ccc3nc(Cl)c(Cl)nc3c2)CC1	.	.	18	27*
